For assay [1], the target named is Calcium and integrin-binding protein 1 (Homo sapiens) (UniProt Q99828). Kind of assay: Primary qHTS for Identification of Calcium Integrin Binding Protein 1 (CIB1) Competitor (AID 1508620).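 Also: GST tagged CIB1 binding a fluorescein labelled alphaIIb integrin peptide tracer; top concentration of the series differs between compounds.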 In outline:
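Fluorescence polarization competition: GST-tagged CIB1 (1 uM final) preincubated with compound 15 min at room temperature, then FITC-labelled alphaIIb peptide (100 nM final) added. After 15 min at room temperature, polarization read at Ex 480/Em 540.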

Assay [2] can be described thus: Primary qHTS for inhibitors of nuclear receptor binding SET domain protein 2 (NSD2) in an isogenic RCH-ACV NSD2 p.E1099K mutant (9B) (AID 1645876). Also: nearly all actives have a fitted effect of over 70% in size. Also: potency is read from the fitted curve at half-maximal effect.
Assay [3] can be described thus: Primary qHTS for inhibitors of nuclear receptor binding SET domain protein 2 (NSD2) in an RCH-ACV wild type WT cells (2C) (AID 1645877). Also: nearly all actives have a fitted effect of over 70% in size. Also: potency is read from the fitted curve at half-maximal effect.

Data on 16 compounds can be found in PubChem BioAssay (NCATS).

Each structure is given as a SMILES string. Results filed as inconclusive are left out. Values without a mark were called inactive. Calls of active or inactive are those of the source. Calls follow the shape of the dose curve; as a rule, active = well fitted curve in the direction sought with a large enough effect; inconclusive = small, poorly fitted or top-dose-only effect, or another doubt; inactive = no such curve, though single readings can be large; an effect the other way counts as inactive or inconclusive.
% is scaled to controls: 0 for no effect and ±100 for the full control effect.

Calcium and integrin-binding protein 1 (Homo sapiens), sequence (Q99828 whole entry, looked up): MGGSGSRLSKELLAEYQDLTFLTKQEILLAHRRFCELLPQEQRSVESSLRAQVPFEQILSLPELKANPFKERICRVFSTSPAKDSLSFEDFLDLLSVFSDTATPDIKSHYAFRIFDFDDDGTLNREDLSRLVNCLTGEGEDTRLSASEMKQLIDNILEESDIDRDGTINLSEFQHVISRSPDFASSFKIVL

Take `CC1(C)CC[C@]2(C(=O)O)[C@H](O)C[C@]3(C)C(=CCC4[C@@]5(C)CC[C@H](O[C@@H]6O[C@H](CO[C@@H]7OC[C@H](O)[C@H](O)[C@H]7O[C@@H]7OC[C@H](O)[C@H](O)[C@H]7O)[C@@H](O)[C@H](O)[C@H]6O)C(C)(C)C5CC[C@]43C)[C@@H]2C1` (stereo partly drawn): the Potency entry in assay [1] is “inactive”. Also, the Potency in assay [2] was 4.35 µM (active). Also, the activity change, negative = cell killing in assay [3] was -24.5% [at 9.23 µM].
As to `C=C(NC(=O)C(=C)NC(=O)c1csc(C2=NC3c4csc(n4)C4NC(=O)c5csc(n5)C(C(C)(O)C(C)O)NC(=O)C5CSC(=N5)/C(=C/C)NC(=O)C(C(C)O)NC(=O)c5csc(n5)C3(CC2)NC(=O)C(C)NC(=O)C(=C)NC(=O)C(C)NC(=O)C(C(C)CC)NC2C=Cc3c(C(C)O)cc(nc3C2O)C(=O)OC4C)n1)C(N)=O` (stereo not drawn), the Potency entry in assay [1] is “inactive”. Further, the Potency in assay [2] is 2.3 µM (active); in assay [3] it was 0.916 µM (active).
On the same counts, the results for `C=C[C@@]12COC(=O)C(=C)[C@@H]1[C@@H](O)[C@H](C(=C)C(=O)OC)[C@@H](O)C2` are “inactive”, “inactive” and “inactive”.
Turning to `COC(=O)N1CC2(CC2)C[C@H](C(=O)NO)[C@H]1C(=O)N1CCN(c2ccccc2)CC1`, the Potency result in assay [1], in assay [2] and in assay [3] was “inactive” throughout.
Regarding `C=C1C(=O)OC2CC(C)C(CCC(C)=O)=CCC12` (stereo not drawn), in assay [1], the Potency result is “inactive”. For the same compound, the Potency was 18.3 µM (active) in assay [2] and 12.9 µM (active) in assay [3].
As for `CN(CC1COCCO1)S(=O)(=O)Nc1ccc2ccc3ncc(-c4cnn(C)c4)cc3c(=O)c2c1` (stereo not drawn), the Potency result in assay [1] was “inactive”. For the same compound, the figures for the Potency in assay [2] and in assay [3] were 5.15 µM (active) and 9.16 µM (active), respectively.
As for `C[C@@H]1O[C@@H](O[C@H]2[C@@H](OC(=O)[C@]34CCC(C)(C)CC3C3=CCC5[C@@]6(C)C[C@H](O)[C@H](O[C@@H]7O[C@H](CO)[C@@H](O)[C@H](O)[C@H]7O[C@@H]7OC[C@@H](O)[C@H](O)[C@H]7O)[C@@](C)(C(=O)O)C6CC[C@@]5(C)[C@]3(C)CC4)OC[C@H](O)[C@@H]2O)[C@H](O)[C@H](O)[C@H]1O[C@@H]1OC[C@@H](O)[C@H](O)[C@H]1O` (stereo partly drawn), the activity change, negative = inhibition in assay [1] was -5.44% [at 12.4 µM]. The Potency was 1.54 µM (active) in assay [2] and 2.18 µM (active) in assay [3].
As to `C=CC(C)(O)CC/C=C(\C)C(=O)OC1C(O)C(CO)OC(OC(=O)C23CCC(C)(C)CC2C2=CCC4C5(C)CCC(OC6OC(COC7OCC(OC(C)=O)C(O)C7OC7OC(COC(C)=O)C(O)C(O)C7OC(C)=O)C(O)C(O)C6OC6OCC(O)C(O)C6O)C(C)(C)C5CCC4(C)C2(C)C(O)C3O)C1OC1OCC(OC2OCC(O)C(OC3OCC(O)C(O)C3O)C2O)C(O)C1O` (stereo not drawn), the activity change, negative = inhibition in assay [1] is 5.75% [at 12.4 µM]. Further, the Potency was 0.792 µM (active) in assay [2] and 1.25 µM (active) in assay [3].
In the case of `C=C(C)C(=O)O[C@H]1[C@H]2C(=C)C(=O)O[C@@H]2C[C@@H](C)[C@@H]2O[C@@H]2C(=O)[C@](C)(O)[C@@H]1OC(=O)C(=C)C`, the Potency result in assay [1] is “inactive”. Further, the Potency in assay [2] is 1.78 µM (active); in assay [3], 1.26 µM (active).
On the same counts, the results for `CC(C)C[C@@H](N)C(=O)N[C@H]1C(=O)N[C@@H](CC(N)=O)C(=O)N[C@H]2C(=O)N[C@H]3C(=O)N[C@H](C(=O)N[C@H](C(=O)O)c4cc(O)cc(O)c4-c4cc3ccc4O)[C@H](O)c3ccc(c(Cl)c3)Oc3cc2cc(c3O[C@@H]2O[C@H](CO)[C@@H](O)[C@H](O)[C@H]2O[C@H]2C[C@](C)(N)[C@H](O)[C@H](C)O2)Oc2ccc(cc2Cl)[C@H]1O` are “inactive”, “inactive” and “inactive”.
The corresponding values for `C=C(C)C(=O)O[C@H]1/C(C=O)=C\CC/C(CO)=C/[C@H]2OC(=O)C(=C)[C@@H]2[C@@H]1OC` are “inactive”, 11.3 µM (active) and 2.53 µM (active).
On the same counts, the results for `CO[C@@H]1CC(OC2CCC3(C)C(CCC45CCC(C6=CC(=O)OC6)C(C)(CCC43)C5=O)C2)O[C@H](C)[C@@H]1O[C@@H]1O[C@H](CO[C@@H]2O[C@H](CO)[C@@H](O)[C@H](O)[C@H]2O)[C@@H](O)[C@H](O)[C@H]1O` (stereo partly drawn) are “inactive”, 1.73 µM (active) and 3.46 µM (active).
With `C=CC(C)(C)C12CC3C(=O)N4C(CC5(C(C)(C)C=C)c6ccccc6NC45)C(=O)N3C1Nc1ccccc12` (stereo not drawn), the Potency entry in assay [1], in assay [2] and in assay [3] was “inactive” in each case.
As to `CC1(CO)CC2C(O)C3=C(CC(C)(O)C2C1)C(=O)OC3` (stereo not drawn), the Potency entry in assay [1], in assay [2] and in assay [3] was “inactive” throughout.
For `CN1C(=O)c2sccc2N(C)c2nc(Nc3ccc(S(N)(=O)=O)cc3)ncc21`, the Potency result in assay [1] was “inactive”. For the same compound, the Potency in assay [2] was 1.05 µM (active); in assay [3], 0.59 µM (active).
On the same counts, the results for `C1=Cc2ccccc2C(=C2CCN(CCCCc3nn[nH]n3)CC2)c2ccccc21` are “inactive”, “inactive” and “inactive”.
